# Measurements reported in PubChem BioAssay.
# Calls of active or inactive are those of the source. Cut-off read from the data, not from the text of the source, unless noted: active = inhibition above about 80%; inactive = the rest.
# How the values were obtained:
# [1] = galactose survival enhancers in mitochondrial complex I cybrids – cell-based, galactose medium, ATP luminescence, primary screen (AID 1645843;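 active = z-score of at least 1.8 in each of two replicates, scored against plate mean and spread of sample wells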;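 note: positive z means more ATP and so rescue of galactose-driven cybrid death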); conditions: complex I mutant cybrid cells, 72 h, stronger effect = higher value
# [2] = growth inhibition, single agent or in combination, cell-based, chromothripsis tumors, cisplatin or BGB combos (AID 1671449); conditions: LFS_MB_P medulloblastoma cells;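 note: cells exposed for 96 hours; 0% = vehicle DMSO and 100% = killing by high DMSO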
# [3] = growth inhibition, single agent and combos, cell-based, chromothripsis tumors, cisplatin or BGB combos (AID 1671450); conditions: HDN33 neuroblastoma cells, stronger effect = higher value;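 note: cells exposed to compound for four days; 0% = vehicle DMSO and 100% = cell killing by high DMSO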
# [4] = growth inhibition, single agents and combos, ICB984, cell-based, cisplatin or BGB combos, synergistic combos for chromothripsis tumors (AID 1671451; call rule not given here;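 note: cells exposed for 96 hours before readout; 0% = vehicle DMSO and 100% = killing by high DMSO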); conditions: ICB984 medulloblastoma cells, drug combinations, stronger effect = higher value
# [5] = growth inhibition, single agents and combos, LFS_MB_1R, cell-based, cisplatin or BGB combos, synergistic combos for chromothripsis tumors (AID 1671452); conditions: LFS_MB_1R medulloblastoma cells, stronger effect = higher value;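 note: cells exposed for 96 hours before readout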
# [6] = growth inhibition, single agents and combos, HTB85, cell-based, BGB or cisplatin IC20 combos, synergistic combos for chromothripsis tumors (AID 1671453); conditions: HTB85 osteosarcoma cells, drug combinations, stronger effect = higher value;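 note: cells exposed for 96 hours before readout; 0% = vehicle DMSO and 100% = high DMSO killing control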
# [7] = growth inhibition, single agents and combos, CRL2098, cell-based, BGB or cisplatin IC20 combos, synergistic combos for chromothripsis tumors (AID 1671454); conditions: CRL2098 osteosarcoma cells, drug combinations, stronger effect = higher value;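 note: cells exposed for 96 h before readout; 0% = vehicle DMSO and 100% = killing by high DMSO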
# [8] = growth inhibition, single agents and combos, HD-MB03, cell-based, BGB or cisplatin IC20 combos, synergistic combos for chromothripsis tumors (AID 1671455; in the data active = inhibition above about 83%;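 note: 0% = vehicle DMSO and 100% = high DMSO as cytotoxic control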); conditions: HD-MB03 medulloblastoma cells, stronger effect = higher value
# [9] = growth inhibition, single agents and combos, UWB1.289, cell-based, BGB or cisplatin combos, synergistic combos for chromothripsis tumors (AID 1671456); conditions: UWB1.289 ovarian carcinoma cells, stronger effect = higher value;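 note: cells exposed to compound for four days; 0% = vehicle DMSO and 100% = killing by high DMSO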
# [10] = growth inhibition, single agents and combos, LFS_MB_2R, cell-based, cisplatin combos, synergistic combos for chromothripsis tumors (AID 1671457); conditions: LFS_MB_2R medulloblastoma cells, stronger effect = higher value;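 note: cells exposed to compound for four days before readout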
# [11] = growth inhibition, MDA-MB-436, cell-based, BGB or cisplatin combos, synergistic combos for chromothripsis tumors (AID 1671458; call rule not given here;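 note: cells exposed for 96 hours; 0% = vehicle DMSO and 100% = killing by high DMSO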); conditions: MDA-MB-436 breast carcinoma growth inhibition, drug combinations, stronger effect = higher value
# [12] = UWB1.289_BRCA1 ovarian cancer growth, cell-based, BGB or cisplatin combinations (AID 1671459); conditions: UWB1.289 BRCA1 ovarian carcinoma, drug combinations, stronger effect = higher value
# [13] = drug combination toxicity in non-malignant astrocytes – cell-based, BGB or cisplatin IC20 combos, cytotoxicity control for chromothriptic childhood tumor combination screen (AID 1671460); conditions: Human astrocytes, viability inhibition, drug combinations, at 0.5 µM, stronger effect = higher value;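 note: cells exposed to compounds for 96 hours before viability readout; 0% = vehicle and 100% = killing control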
# [14] = BT084 cell growth, single and combined drugs, ICGC_MB145, cisplatin and BGB IC40 combos (AID 1671461); conditions: BT084 medulloblastoma cells, drug combinations, stronger effect = higher value;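 note: cells exposed to drugs for 96 hours; 0% = vehicle DMSO and 100% = high DMSO full killing control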
# [15] = RCMB18 cell growth, single agent and combined, cisplatin and BGB IC40 combos (AID 1671462); conditions: RCMB18 medulloblastoma cells, stronger effect = higher value;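 note: cells exposed to compound for four days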
# [16] = CRL1545 cell growth, single agent and combined, cisplatin and BGB IC20 combos (AID 1671464); conditions: CRL1545 osteosarcoma cells, stronger effect = higher value;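 note: cells exposed to compound for 96 hours before readout; 0% = vehicle DMSO and 100% = high DMSO killing control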
# [17] = measured here: combination with BGB IC40, at 0.05 µM
# [18] = measured here: with BGB IC20 combination, at 0.5 µM
# [19] = measured here: with cisplatin IC20 combination, at 0.5 µM
# [20] = measured here: combination with cisplatin, at 0.5 µM
# [21] = measured here: combination with cisplatin, at 5 µM
structure (smiles),measurement,setting,value
COc1cccc(CN2CCN(c3ccc4cccc(OC)c4n3)CC2)c1,z-score,[1],-0.86 (inactive)
Cc1ccc([N+](=O)[O-])cc1S(=O)(=O)N(C)/N=C\c1cnc2ccc(Br)cn12,inhibition,"[2]; at 0.5 µM, stronger effect = higher value",61.9% (inactive)
same,inhibition,"[2]; measured here: combination with BGB IC20, at 0.005 µM",-13.3%
same,inhibition,"[2]; measured here: combination with BGB IC40, at 0.005 µM",-40.2%
same,inhibition,[2]; [17],-31.8%
same,inhibition,"[2]; measured here: combination with cisplatin, at 0.5 µM, stronger effect = higher value",56.3%
same,inhibition,"[2]; measured here: combination with cisplatin, at 5 µM, stronger effect = higher value",118%
same,inhibition,"[3]; BGB combo, at 5 µM",99.2%
same,inhibition,[3]; at 0.5 µM,94.3% (active)
same,inhibition,"[3]; cisplatin combo, at 5 µM",99.5%
same,inhibition,[3]; [18],94%
same,inhibition,[3]; [19],93.5%
same,inhibition,"[3]; single agent, at 5 µM",99.5%
same,inhibition,"[4]; BGB IC20 combo, at 0.005 µM",97.1%
same,inhibition,"[4]; BGB IC40 combo, at 0.005 µM",95.5%
same,inhibition,"[4]; BGB IC40 combo, at 0.05 µM",97.1%
same,inhibition,[4]; at 0.5 µM,-13.8% (inactive)
same,inhibition,"[4]; cisplatin combo, at 0.05 µM",97%
same,inhibition,"[4]; cisplatin combo, at 0.5 µM",-12.8%
same,inhibition,"[4]; cisplatin combo, at 5 µM",-10.7%
same,inhibition,"[4]; measured here: 5 uM single agent, at 5 µM",-35%
same,inhibition,[5]; at 0.5 µM,97.7% (active)
same,inhibition,[5]; [17],22.2%
same,inhibition,[5]; [20],94.2%
same,inhibition,[5]; [21],99.5%
same,inhibition,[6]; at 0.5 µM,95.7% (active)
same,inhibition,"[6]; measured here: with BGB IC20, at 0.5 µM",97.6%
same,inhibition,"[6]; measured here: with BGB IC20, at 5 µM",99.7%
same,inhibition,"[6]; measured here: with cisplatin IC20, at 0.5 µM",99.5%
same,inhibition,"[6]; measured here: with cisplatin IC20, at 5 µM",99.8%
same,inhibition,"[6]; single agent, at 5 µM",99.8%
same,inhibition,[7]; at 0.5 µM,94.2% (active)
same,inhibition,"[7]; measured here: combination with BGB at IC20, at 0.5 µM",89.1%
same,inhibition,"[7]; measured here: combination with cisplatin at IC20, at 0.5 µM",96.8%
same,inhibition,[8]; at 0.5 µM,92.1% (active)
same,inhibition,"[8]; measured here: combo with BGB at IC20, at 0.5 µM",88.3%
same,inhibition,"[8]; measured here: combo with cisplatin at IC20, at 0.5 µM",94.9%
same,inhibition,[9]; at 0.5 µM,64.8% (inactive)
same,inhibition,"[9]; measured here: inhibition with BGB combination, at 0.05 µM",-16.8%
same,inhibition,"[9]; measured here: inhibition with cisplatin combination, at 0.05 µM",-30.8%
same,inhibition,[10]; at 0.5 µM,89.4% (active)
same,inhibition,[10]; [20],92.7%
same,inhibition,[10]; [21],91.4%
same,inhibition,[11]; at 0.5 µM,79.4% (inactive)
same,inhibition,"[11]; measured here: BGB combination, at 0.5 µM",72.5%
same,inhibition,"[11]; measured here: BGB combination, at 5 µM",55.5%
same,inhibition,"[11]; measured here: cisplatin combination, at 0.5 µM",86.1%
same,inhibition,"[11]; measured here: cisplatin combination, at 5 µM",74.6%
same,inhibition,"[12]; BGB combination, concentration series, at 5 µM",89.5%
same,inhibition,[12]; at 0.5 µM,74.9% (inactive)
same,inhibition,"[12]; cisplatin combination, concentration series, at 5 µM",96.2%
same,inhibition,[13],80.6% (active)
same,inhibition,[13]; measured here: combo with BGB IC20,72.4%
same,inhibition,[13]; measured here: combo with cisplatin IC20,82.6%
same,inhibition,[14]; at 0.5 µM,-3% (inactive)
same,inhibition,"[14]; cisplatin combination, at 0.5 µM",-27.5%
same,inhibition,"[14]; cisplatin combination, at 5 µM",-30.7%
same,inhibition,"[14]; measured here: BGB IC40 combination 0.05 uM, at 0.05 µM",-4.87%
same,inhibition,"[14]; single agent, at 5 µM",-15.9%
same,inhibition,[15]; at 0.5 µM,67.8% (inactive)
same,inhibition,"[15]; cisplatin combo, at 5 µM",70%
same,inhibition,"[15]; measured here: BGB IC40 combination, at 0.05 µM",19.8%
same,inhibition,[15]; [20],52.5%
same,inhibition,"[15]; single agent, at 5 µM",76%
same,inhibition,[16]; at 0.5 µM,98% (active)
same,inhibition,[16]; [18],98.1%
same,inhibition,[16]; [19],97.9%
same,inhibition,"[16]; single agent, at 0.05 µM",-77.2%
same,inhibition,"[16]; single agent, at 5 µM",100%
